For experiment [1], the target named is Tyrosine-protein kinase Fyn (Homo sapiens) (UniProt P06241). The following applies: at 1 µM.
Experiment [2] concerns the target Tyrosine-protein kinase HCK (Homo sapiens) (UniProt P08631). The following applies: at 0.1 µM.
Experiment [3] shares this target. The note with it: at 1 µM.
Experiment [4] addresses Insulin-like growth factor 1 receptor (Homo sapiens) (UniProt P08069). The following applies: at 0.1 µM.
For experiment [5] the target is unchanged. The following applies: at 1 µM.
In experiment [6] the target is Insulin receptor (Homo sapiens) (UniProt P06213). The following applies: at 0.1 µM.
For experiment [7] the target is unchanged. The following applies: at 1 µM.
The target in experiment [8] is Insulin receptor-related protein (Homo sapiens) (UniProt P14616). The note with it: at 0.1 µM.
For experiment [9] the target is unchanged. The note with it: at 1 µM.
Experiment [10] addresses T1, Tyrosine-protein kinase ITK/TSK (Homo sapiens) (UniProt Q08881).
T1 sequence (whole entry): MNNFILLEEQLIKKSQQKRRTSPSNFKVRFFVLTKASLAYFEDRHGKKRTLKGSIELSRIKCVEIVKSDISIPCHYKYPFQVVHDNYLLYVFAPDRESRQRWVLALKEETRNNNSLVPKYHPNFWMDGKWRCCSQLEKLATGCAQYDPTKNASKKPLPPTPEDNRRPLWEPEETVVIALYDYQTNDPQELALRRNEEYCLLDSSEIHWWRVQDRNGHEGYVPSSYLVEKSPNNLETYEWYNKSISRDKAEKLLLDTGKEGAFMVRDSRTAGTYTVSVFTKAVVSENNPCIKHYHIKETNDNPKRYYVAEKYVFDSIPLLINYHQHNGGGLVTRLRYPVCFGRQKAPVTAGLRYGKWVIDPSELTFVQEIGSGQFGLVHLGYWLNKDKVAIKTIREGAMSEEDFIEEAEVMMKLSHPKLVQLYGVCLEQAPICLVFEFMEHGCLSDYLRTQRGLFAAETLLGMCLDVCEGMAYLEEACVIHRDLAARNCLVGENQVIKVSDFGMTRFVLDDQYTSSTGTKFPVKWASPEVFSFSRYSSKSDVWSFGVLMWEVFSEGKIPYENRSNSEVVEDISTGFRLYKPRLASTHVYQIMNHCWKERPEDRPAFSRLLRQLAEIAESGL
The following applies: at 0.1 µM.

Experiment [11] addresses T1, Tyrosine-protein kinase ITK/TSK (Homo sapiens). The note with it: at 1 µM.
Experiment [12] has as its target Tyrosine-protein kinase JAK1 (Homo sapiens) (UniProt P23458). The note with it: at 0.1 µM.
For experiment [13] the target is unchanged. The note with it: at 1 µM.
Experiment [14] concerns the target Tyrosine-protein kinase JAK2 (Homo sapiens) (UniProt O60674). The following applies: at 0.1 µM.
The target is the same in experiment [15]. The note with it: at 1 µM.
For experiment [16], the target named is T2, Tyrosine-protein kinase JAK3 (Homo sapiens) (UniProt P52333).
T2 sequence (whole entry): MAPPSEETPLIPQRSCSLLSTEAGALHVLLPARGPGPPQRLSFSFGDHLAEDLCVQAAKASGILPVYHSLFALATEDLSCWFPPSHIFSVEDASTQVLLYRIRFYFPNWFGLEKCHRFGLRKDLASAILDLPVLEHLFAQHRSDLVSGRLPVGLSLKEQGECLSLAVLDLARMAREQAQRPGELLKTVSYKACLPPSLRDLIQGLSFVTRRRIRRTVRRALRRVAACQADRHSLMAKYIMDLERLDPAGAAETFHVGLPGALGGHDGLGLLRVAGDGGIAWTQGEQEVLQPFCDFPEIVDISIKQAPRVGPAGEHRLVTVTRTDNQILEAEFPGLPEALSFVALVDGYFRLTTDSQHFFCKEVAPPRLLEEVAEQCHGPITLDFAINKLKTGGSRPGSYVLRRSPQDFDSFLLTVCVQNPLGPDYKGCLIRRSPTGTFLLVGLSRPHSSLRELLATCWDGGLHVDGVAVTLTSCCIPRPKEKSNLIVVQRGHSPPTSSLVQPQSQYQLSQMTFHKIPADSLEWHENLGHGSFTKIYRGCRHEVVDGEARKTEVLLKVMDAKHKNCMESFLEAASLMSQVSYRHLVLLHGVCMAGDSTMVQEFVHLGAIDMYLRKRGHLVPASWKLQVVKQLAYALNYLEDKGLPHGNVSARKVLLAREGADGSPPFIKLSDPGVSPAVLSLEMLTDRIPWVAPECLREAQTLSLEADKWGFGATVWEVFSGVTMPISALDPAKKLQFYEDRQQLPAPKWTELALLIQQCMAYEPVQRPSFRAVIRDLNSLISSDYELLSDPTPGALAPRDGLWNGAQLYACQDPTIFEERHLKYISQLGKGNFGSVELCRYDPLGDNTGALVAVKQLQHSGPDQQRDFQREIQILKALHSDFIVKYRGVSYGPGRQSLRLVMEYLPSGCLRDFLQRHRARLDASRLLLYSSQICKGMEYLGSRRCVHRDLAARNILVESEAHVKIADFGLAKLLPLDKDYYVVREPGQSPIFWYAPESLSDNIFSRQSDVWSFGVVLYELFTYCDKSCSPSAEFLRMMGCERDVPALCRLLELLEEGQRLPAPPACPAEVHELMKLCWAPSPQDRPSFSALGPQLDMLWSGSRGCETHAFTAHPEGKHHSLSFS
The note with it: at 0.1 µM.

The target in experiment [17] is T2, Tyrosine-protein kinase JAK3 (Homo sapiens). The note with it: at 1 µM.
Experiment [18] has as its target Vascular endothelial growth factor receptor 2 (Homo sapiens) (UniProt P35968). The note with it: at 0.1 µM.
Experiment [19] shares this target. The note with it: at 1 µM.
Experiment [20] has as its target Mast/stem cell growth factor receptor Kit (Homo sapiens) (UniProt P10721). The note with it: at 0.1 µM.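 Note: values are mean inhibition of KIT, from the GSK PKIS dataset.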

Chain of Vascular endothelial growth factor receptor 2 (Homo sapiens) (P35968 whole entry): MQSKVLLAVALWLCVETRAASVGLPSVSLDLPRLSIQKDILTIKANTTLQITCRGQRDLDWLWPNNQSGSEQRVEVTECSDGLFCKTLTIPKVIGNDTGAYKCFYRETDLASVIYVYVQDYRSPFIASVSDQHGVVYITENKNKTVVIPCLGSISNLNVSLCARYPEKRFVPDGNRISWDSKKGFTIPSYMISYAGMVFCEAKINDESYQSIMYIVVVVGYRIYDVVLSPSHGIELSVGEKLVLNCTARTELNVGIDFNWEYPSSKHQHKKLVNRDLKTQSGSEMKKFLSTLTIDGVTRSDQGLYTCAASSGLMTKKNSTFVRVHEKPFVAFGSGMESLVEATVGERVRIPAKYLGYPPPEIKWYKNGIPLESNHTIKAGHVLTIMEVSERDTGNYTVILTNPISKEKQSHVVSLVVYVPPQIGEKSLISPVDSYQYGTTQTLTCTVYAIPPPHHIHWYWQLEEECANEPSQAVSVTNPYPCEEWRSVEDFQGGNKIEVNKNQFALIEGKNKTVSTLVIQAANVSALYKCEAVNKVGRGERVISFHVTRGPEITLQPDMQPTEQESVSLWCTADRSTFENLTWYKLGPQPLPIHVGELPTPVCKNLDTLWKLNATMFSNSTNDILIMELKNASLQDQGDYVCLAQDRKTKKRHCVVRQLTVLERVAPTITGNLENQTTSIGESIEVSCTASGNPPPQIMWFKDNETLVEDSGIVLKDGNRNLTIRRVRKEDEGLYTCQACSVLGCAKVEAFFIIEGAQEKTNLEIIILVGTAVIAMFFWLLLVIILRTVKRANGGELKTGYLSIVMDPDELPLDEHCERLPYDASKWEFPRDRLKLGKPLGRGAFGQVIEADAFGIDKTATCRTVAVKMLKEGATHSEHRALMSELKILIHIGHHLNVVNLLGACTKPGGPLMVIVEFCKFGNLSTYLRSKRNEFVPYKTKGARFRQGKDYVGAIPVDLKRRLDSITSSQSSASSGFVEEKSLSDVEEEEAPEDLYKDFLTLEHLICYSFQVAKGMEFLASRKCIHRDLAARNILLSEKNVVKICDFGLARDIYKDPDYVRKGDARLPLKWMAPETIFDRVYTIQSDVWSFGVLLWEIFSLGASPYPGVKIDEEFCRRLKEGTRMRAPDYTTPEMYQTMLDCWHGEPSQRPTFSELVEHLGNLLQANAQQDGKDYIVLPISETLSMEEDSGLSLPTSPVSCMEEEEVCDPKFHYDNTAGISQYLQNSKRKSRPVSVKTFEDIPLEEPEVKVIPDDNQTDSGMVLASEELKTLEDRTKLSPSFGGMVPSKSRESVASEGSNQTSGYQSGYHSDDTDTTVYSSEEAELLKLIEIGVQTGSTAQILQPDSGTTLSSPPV
Chain of Tyrosine-protein kinase HCK (Homo sapiens) (P08631 2-526 limits assumed): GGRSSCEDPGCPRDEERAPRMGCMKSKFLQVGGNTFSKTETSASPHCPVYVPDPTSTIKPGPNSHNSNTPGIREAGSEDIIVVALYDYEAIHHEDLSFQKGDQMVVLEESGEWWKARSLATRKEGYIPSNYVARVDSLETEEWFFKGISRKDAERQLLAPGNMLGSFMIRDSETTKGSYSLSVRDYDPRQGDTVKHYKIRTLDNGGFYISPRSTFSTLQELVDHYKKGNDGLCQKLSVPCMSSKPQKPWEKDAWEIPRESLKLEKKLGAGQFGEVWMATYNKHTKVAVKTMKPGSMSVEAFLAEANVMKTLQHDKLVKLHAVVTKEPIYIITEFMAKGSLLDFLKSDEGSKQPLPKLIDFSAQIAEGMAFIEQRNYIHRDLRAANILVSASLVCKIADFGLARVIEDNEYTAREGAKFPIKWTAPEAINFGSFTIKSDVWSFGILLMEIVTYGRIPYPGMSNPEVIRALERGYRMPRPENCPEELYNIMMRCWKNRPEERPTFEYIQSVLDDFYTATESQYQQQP
Chain of Tyrosine-protein kinase JAK1 (Homo sapiens) (P23458 whole entry): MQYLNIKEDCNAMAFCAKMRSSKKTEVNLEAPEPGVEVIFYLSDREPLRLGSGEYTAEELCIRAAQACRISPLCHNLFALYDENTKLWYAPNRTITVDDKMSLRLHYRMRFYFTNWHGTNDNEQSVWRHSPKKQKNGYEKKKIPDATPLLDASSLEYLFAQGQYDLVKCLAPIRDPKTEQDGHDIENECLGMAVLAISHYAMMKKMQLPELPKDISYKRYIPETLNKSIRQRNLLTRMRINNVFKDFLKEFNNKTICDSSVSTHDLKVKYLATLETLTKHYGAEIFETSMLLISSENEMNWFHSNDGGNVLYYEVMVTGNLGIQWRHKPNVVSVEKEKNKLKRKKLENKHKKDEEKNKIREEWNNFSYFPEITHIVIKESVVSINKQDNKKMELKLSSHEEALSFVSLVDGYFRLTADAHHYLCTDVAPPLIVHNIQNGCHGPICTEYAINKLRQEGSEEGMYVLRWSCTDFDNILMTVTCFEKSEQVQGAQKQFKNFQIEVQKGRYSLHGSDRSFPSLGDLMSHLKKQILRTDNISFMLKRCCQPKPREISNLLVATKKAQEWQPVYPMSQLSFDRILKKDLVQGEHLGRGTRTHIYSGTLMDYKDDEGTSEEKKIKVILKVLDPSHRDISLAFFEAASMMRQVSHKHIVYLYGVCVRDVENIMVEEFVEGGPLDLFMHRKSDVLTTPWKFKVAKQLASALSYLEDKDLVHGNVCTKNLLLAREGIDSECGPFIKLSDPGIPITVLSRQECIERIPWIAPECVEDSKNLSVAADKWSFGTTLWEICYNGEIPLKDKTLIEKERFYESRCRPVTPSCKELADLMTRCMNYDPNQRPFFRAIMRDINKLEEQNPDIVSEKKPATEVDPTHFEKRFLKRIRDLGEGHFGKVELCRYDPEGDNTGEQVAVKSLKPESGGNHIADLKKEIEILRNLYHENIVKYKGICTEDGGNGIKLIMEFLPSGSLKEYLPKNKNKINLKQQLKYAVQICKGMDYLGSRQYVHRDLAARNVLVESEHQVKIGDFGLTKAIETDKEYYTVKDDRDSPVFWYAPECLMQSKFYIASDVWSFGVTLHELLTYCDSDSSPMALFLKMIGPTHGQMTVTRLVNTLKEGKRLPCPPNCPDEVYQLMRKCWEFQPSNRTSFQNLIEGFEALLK
Chain of Insulin receptor-related protein (Homo sapiens) (P14616 27-742 limits assumed): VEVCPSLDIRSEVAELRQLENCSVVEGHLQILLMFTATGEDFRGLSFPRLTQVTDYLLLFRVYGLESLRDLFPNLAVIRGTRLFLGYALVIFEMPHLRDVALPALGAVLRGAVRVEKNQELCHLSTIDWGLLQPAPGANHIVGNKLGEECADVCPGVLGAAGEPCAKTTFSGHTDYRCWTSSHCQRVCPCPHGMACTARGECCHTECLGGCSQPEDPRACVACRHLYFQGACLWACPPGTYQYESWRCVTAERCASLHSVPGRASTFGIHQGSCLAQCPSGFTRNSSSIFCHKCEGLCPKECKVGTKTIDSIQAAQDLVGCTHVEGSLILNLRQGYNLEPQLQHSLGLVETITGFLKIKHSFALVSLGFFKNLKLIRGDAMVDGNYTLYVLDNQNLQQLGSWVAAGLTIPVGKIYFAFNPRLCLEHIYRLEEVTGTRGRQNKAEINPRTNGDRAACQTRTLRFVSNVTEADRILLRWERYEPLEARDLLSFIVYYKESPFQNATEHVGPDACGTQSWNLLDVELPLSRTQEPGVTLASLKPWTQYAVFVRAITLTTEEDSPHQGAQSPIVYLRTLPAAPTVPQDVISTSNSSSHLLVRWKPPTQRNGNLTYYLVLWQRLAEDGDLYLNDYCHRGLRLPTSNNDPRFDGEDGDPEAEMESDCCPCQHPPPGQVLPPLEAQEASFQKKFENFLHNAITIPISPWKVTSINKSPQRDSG
Chain of Insulin receptor-related protein (Homo sapiens) (P14616 747-1297 limits assumed): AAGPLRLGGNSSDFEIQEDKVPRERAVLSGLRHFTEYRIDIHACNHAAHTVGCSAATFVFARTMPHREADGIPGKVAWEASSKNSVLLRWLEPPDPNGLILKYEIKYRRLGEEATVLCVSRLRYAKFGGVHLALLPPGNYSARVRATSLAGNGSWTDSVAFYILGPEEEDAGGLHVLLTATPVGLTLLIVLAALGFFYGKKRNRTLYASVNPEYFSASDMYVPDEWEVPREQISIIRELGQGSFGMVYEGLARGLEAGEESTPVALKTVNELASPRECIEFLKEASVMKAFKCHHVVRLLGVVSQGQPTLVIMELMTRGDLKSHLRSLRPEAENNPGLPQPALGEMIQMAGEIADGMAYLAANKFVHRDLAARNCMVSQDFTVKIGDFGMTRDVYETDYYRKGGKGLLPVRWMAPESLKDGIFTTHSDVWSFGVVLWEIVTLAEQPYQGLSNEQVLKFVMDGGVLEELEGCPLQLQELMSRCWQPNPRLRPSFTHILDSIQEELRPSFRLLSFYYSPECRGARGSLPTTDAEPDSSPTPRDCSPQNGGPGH
Chain of Tyrosine-protein kinase Fyn (Homo sapiens) (P06241 2-537 limits assumed): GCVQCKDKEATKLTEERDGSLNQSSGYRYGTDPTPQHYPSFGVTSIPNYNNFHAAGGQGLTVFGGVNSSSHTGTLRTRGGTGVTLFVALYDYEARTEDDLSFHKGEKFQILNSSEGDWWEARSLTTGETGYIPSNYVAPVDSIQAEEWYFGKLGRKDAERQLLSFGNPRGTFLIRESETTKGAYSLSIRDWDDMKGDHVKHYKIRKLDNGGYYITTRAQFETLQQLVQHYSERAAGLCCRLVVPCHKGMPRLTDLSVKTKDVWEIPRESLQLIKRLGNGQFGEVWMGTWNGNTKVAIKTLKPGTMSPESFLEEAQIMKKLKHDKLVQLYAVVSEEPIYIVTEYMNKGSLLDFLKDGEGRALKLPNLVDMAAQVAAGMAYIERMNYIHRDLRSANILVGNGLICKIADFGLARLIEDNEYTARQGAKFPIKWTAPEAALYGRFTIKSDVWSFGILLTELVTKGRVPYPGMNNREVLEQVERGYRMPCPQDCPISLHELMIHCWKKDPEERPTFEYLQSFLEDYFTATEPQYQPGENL

On to `Cc1ccc(O)cc1Nc1ccnc2cc(-c3ccccn3)ccc12`, for which the inhibition worked out at 88.5% in experiment [1]; 70.9% in [2]; 87.9% in [3]; 5.77% in [4]; 4.82% in experiment [5]; 5.4% in [6]. The inhibition turned out to be 5.51% in experiment [7]; 5.36% in experiment [8]; 3.66% in [9]; 1.62% in experiment [10]; 2.42% in [11]; 7.02% in [12]. Also, the inhibition is 3.25% in experiment [13]; 2.62% in experiment [14]; 3.62% in experiment [15]; -1.06% in experiment [16]; 0.79% in [17]; 78.6% in experiment [18]. For the same compound, the figures for the inhibition in experiment [19] and in [20] were 93.5% and 10.4%, respectively.

As to `Nc1ncc(-c2cccc(S(N)(=O)=O)c2)c2scc(-c3ccc(F)c(Cl)c3)c12`, the inhibition in experiment [1] is 32.6%; in [2], 28.2%; in [3], 76.1%; in [4], 0.87%; in experiment [5], 1.23%; in experiment [6] it was -0.93%. The inhibition in experiment [7] was 1.76%; in [8], 2.94%; in experiment [9] it was 4.45%; in experiment [10] it was 0.53%; in experiment [11], 3.69%; in [12], 2.73%. Further, the inhibition is 6.91% in experiment [13]; 0.29% in experiment [14]; 1.31% in experiment [15]; -2.63% in [16]; -0.64% in experiment [17]; 6.89% in experiment [18]. The inhibition in experiment [19] amounted to 34.2%; in experiment [20], 38%.

For the compound `COc1ccc(CNC(=O)c2ccc(-c3cc(-c4nnc(C)o4)ccc3C)cc2)cc1`, the inhibition in [1] was 2.79%; in experiment [2], 5.56%; in [3], 4.62%; in experiment [4], -2.65%; in experiment [5] it was 0.47%; in experiment [6] it was 0.9%. In addition, the inhibition in experiment [7] was determined as 0.55%; in experiment [8], 0.27%; in experiment [9] it was 0.52%; in experiment [10], 2.25%; in experiment [11], 2.72%; in experiment [12], 7.51%. Further, the inhibition in [13] amounted to 19.9%; in experiment [14] it was 1.15%; in experiment [15], 1.48%; in [16], 1.7%; in experiment [17], 3%; in experiment [18], 5.17%. Besides, the inhibition turned out to be 9.11% in [19] and 2.42% in [20].

Turning to `COc1ccc(-c2cc3c(N)ncnc3o2)cc1`, the inhibition is 3.42% in experiment [1]; -0.32% in experiment [2]; 7.05% in experiment [3]; -3.63% in experiment [4]; -0.91% in experiment [5]; -0.41% in experiment [6]. Further, the inhibition in [7] was 2.44%; in experiment [8] it was -2.87%; in experiment [9], -2.2%; in experiment [10] it was -0.48%; in experiment [11], 0.68%; in experiment [12] it was -0.12%. Also, the inhibition was 7.71% in experiment [13]; -0.86% in experiment [14]; 3.1% in experiment [15]; -0.88% in experiment [16]; 0.39% in [17]; 0.19% in [18]. Besides, the inhibition is 2.97% in experiment [19] and -0.07% in [20].

`CCN(CC)S(=O)(=O)c1ccc(OC)c(Nc2ncc(-c3ccccc3)o2)c1`: the inhibition stood at 45.2% in experiment [1]; 7.41% in [2]; 28.1% in [3]; 7.86% in experiment [4]; 7.98% in [5]; 2.78% in [6]. The inhibition came out at 2.35% in experiment [7]; 0.57% in experiment [8]; 0.72% in [9]; 0.31% in experiment [10]; 2.62% in experiment [11]; 1.87% in experiment [12]. In addition, the inhibition was 0.33% in [13]; 0.36% in [14]; 1.73% in experiment [15]; -0.47% in experiment [16]; 2.16% in experiment [17]; 31.3% in [18]. Besides, the values for the inhibition in experiment [19] and in [20] were 68% and 33.5%, respectively.

Usually inhibition stands for the change of the read-out against control, counted positive when it falls.
